Assay results taken from PubChem BioAssay AID504941 (Broad Institute, 2011).
About 170 (14%) of roughly 1,200 compounds were called active. How the calls were made is not given here. Only a sample is shown. Entries that show only a call come without a potency. Potency and affinity values are given separately.

assay: twin-arginine translocation blockade, bacterial reporter – cherry-pick, set 2, plate reader, dose response (AID 504941); conditions: E. coli Tat transport reporter; series mostly up to 38 µM

SMILES | outcome
CC(C)OCC(O)CN1CCN(CC(O)COc2ccc3c(c2)OCO3)CC1 (configuration not stated) | inactive
CCCCN(C)C(=O)c1cc2cc([N+](=O)[O-])cc(OC)c2oc1=O | inactive
Cc1cccc(N(CC(=O)NC2CCCC2)C(=O)CCCC(=O)Nc2ccccn2)c1 | inactive
CCCCn1c(N)c(N(CCOC)C(=O)COC(=O)C(C)Oc2ccc(Cl)cc2)c(=O)[nH]c1=O (configuration not stated) | inactive
O=C(Nc1nnc(S(=O)(=O)N2CCCCCC2)s1)c1ccccc1Br | inactive
C=CCn1c(SCC(=O)NCc2ccc3c(c2)OCO3)nnc1-c1cccnc1 | inactive
COC(=O)C[C@H]1c2cc(F)cc(F)c2S(=O)(=O)N1C1CCN(Cc2ccccc2)CC1 | inactive
NC(=O)C1CCN(C(=O)c2ccco2)CC1 | inactive
NC(=O)C1CCN(C(=O)CSc2nc3ccccc3o2)CC1 | inactive
O=C(CCc1nc2cccnc2n1Cc1ccccc1)N1CCOCC1 | inactive
O=C(CCSc1ccccc1)N1CCN(C(=O)c2ccco2)CC1 | inactive
CN(Cc1ccccc1)c1ncnc2sccc12 | inactive
COC(=O)c1sccc1NC(=O)c1ccc2c(c1)OCO2 | inactive
Cc1ccccc1C(=O)N1CCN(c2ccc(NC(=S)NC(=O)c3cccs3)cc2)CC1 | inactive
Cc1ccccc1C(=O)N1CCC(C(=O)Nc2ccccc2Cl)CC1 | inactive
O=C(CC1SCCNC1=O)Nc1cccc(Cl)c1 (configuration not stated) | inactive
COc1cccc(CN2CCN(Cc3cc(OC)c(OC)cc3[N+](=O)[O-])CC2)c1 | inactive
COc1ccc(CCN2C(=O)CC(NNC(=O)c3ccc(F)cc3)C2=O)cc1OC (configuration not stated) | inactive
Cc1cc(C(=O)NNC(=O)c2ccc(F)cc2)c(C)s1 | inactive
Cc1nn(Cc2ccccc2)c(C)c1NC(=O)c1noc2c1CCc1ccccc1-2 | inactive
Cc1nc(Cl)c(C(=O)NCc2ccccc2)c(C)c1Cl | inactive
CCOc1cccc(=O)c2c(C)n(-c3ccc(C(=O)O)cc3)c(C)c12 | inactive

SMILES | outcome
O=C(CCCc1ccccc1)Nc1ccc2c(c1)OCCO2 | inactive
O=C(O)CC(NCc1ccco1)C(=O)OCCc1ccccc1 (configuration not stated) | inactive
Cc1cc(C)c2oc(=O)cc(CN3CCN(Cc4ccc5c(c4)OCO5)CC3)c2c1 | inactive
CCOC(=O)[C@H]1[C@H]2COc3ccc(Cl)cc3[C@@H]2N2C(=O)[C@H](C)NC(=O)[C@@]12C | inactive
C[C@H]1NC(=O)[C@@]2(C)[C@@H](c3ccccc3)[C@H]3COc4ccccc4[C@H]3N2C1=O | inactive
CC(=O)c1c(C)[nH]c(C(=O)CSc2nnc3ccccn23)c1C | inactive
CC(=O)Oc1ccc2c(c1)OC(c1ccccc1)CC21CC(C)(C)NC(=S)N1 (configuration not stated) | inactive
C=CCC[C@H](Cc1ccc(F)cc1)C(=O)OC[C@@H](C)NC(=O)[C@H](CC=C)CC(=O)NCCO | inactive
Nc1nc2n(n1)C(c1cccc(Br)c1)CC(c1ccccc1)N2 (configuration not stated) | inactive
CC(Oc1ccc2c(-c3ccccc3)cc(=O)oc2c1)C(=O)NCCCN1CCOCC1 (configuration not stated) | inactive
COc1ccccc1N1CCN(CC(=O)Nc2ccc3c(c2)OCCO3)CC1 | inactive
COc1cccc(CNC(=O)CN2C(=O)CCSc3ccc(S(=O)(=O)N4CCCC4)cc32)c1 | inactive
Cc1ccc(NC(=S)NCCC2=CCCCC2)cc1 | inactive
O=C(NCc1ccccc1)c1ccc(CS(=O)(=O)c2ccccc2)o1 | inactive
CCC1CCCCN1Cc1nc2c(c(=O)n(C)c(=O)n2C)n1CCCc1ccccc1 (configuration not stated) | inactive
Cc1onc(C(=O)NCc2ccc(F)cc2)c1[N+](=O)[O-] | inactive
O=C(CCC1CCCCC1)NCCN1CCOCC1 | inactive
COCCCN=C(c1ccco1)n1c(=S)nc(-c2ccco2)n(CCCOC)c1=S | inactive
O=C(CN1CCC(c2nc3ccccc3s2)CC1)NCc1cccs1 | inactive
O=C(Nc1ccc(C(=O)O)cc1)/C(=C\C=C\c1ccccc1)NC(=O)c1ccccc1Br | inactive
O=C(Nc1cc(S(=O)(=O)N2CCOCC2)ccc1N1CCCC1)c1ccc(Cl)cc1 | inactive
Cc1cc(Oc2nc3c(C)cccn3c(=O)c2/C=C(\C#N)S(=O)(=O)c2ccc(Cl)cc2)ccc1Cl | inactive

SMILES | outcome
CCOC(=O)C1=C(C)Nc2ncnn2C1c1cc(Br)ccc1F (configuration not stated) | inactive
Cc1ccn(C(=O)c2ccc(NC(=O)C3CC3)cc2)n1 | inactive
COc1ccc(NC(=O)C2CCN(Cc3cnn(-c4ccccc4)c3-n3cccc3)CC2)cc1OC | inactive
O=C(CSc1cccc2cccnc12)N/N=C/c1ccncc1 | inactive
Clc1ccccc1CSc1nnc(-c2cccnc2)n1Cc1ccco1 | inactive
CCN(CC)CC(=O)Nc1ccc(C)cc1C(=O)c1ccccc1 | inactive
COc1ccccc1NC(=O)NCCCCc1ccccc1 | inactive
COc1ccc(CCNCC(O)COc2c(C)cccc2C)cc1OC (configuration not stated) | inactive
COCCNc1nc(N)c([N+](=O)[O-])c(NCC2CCCO2)n1 (configuration not stated) | inactive
CCOC(=O)c1sc(-c2ccccc2)cc1NC(=O)Nc1ccc([N+](=O)[O-])cc1 | inactive
O=C1c2cccc3cccc(c23)C(=O)N1CC1CCN(CC(O)COc2ccc3ccccc3c2)CC1 (configuration not stated) | inactive
Cc1cccc(OCC(O)Cn2c(=N)n(CCN3CCOCC3)c3ccccc32)c1 (configuration not stated) | inactive
COC(=O)COc1cccc(NC(=O)c2cccc(C)c2)c1 | inactive
CCCc1[nH]nc2c1C(c1ccc(OC(=O)c3ccco3)cc1)C(C#N)=C(N)O2 (configuration not stated) | inactive
O=C1c2ccccc2NC(c2ccc(Cl)cc2Cl)N1O (configuration not stated) | inactive
CCOc1cc(/C=N/NC(=O)C(=O)NCc2cccnc2)ccc1O | inactive
S=c1[nH]nc(-c2cccnc2)n1C1CCCCC1 | inactive
O=S(=O)(NC1CCCCC1)c1ccc(Cl)s1 | inactive
CCC(C)OC1OC(CO)C(O)C(O)C1NC(C)=O (configuration not stated) | inactive
C[C@@H]1C(c2ccc(F)cc2)=NN(c2ccccc2)[C@H]1C(=O)N1CCOC1=O | inactive
O=C(Nc1ccccc1F)C1CCN(C(=O)Cc2ccccc2)CC1 | inactive
CCN(CC)S(=O)(=O)N1CCC(C(=O)NC2CCCC2)CC1 | inactive

SMILES | outcome
CCOc1cc(C(=O)N2CCCN(C)CC2)cc(OCC)c1OCC | inactive
COC(=O)c1sc(NC(=O)CSc2nnnn2-c2ccc(C)cc2C)nc1C | inactive
CN1CC(c2ccccc2Cl)C2(COc3ccccc3C2=O)C12C(=O)Nc1ccccc12 (configuration not stated) | inactive
CC1(C)c2ccccc2N2CC(=O)NC21/C=C/c1ccco1 (configuration not stated) | inactive
CCc1ccc(C(=O)Nc2ccc(S(=O)(=O)Nc3nc(C)cc(C)n3)cc2)o1 | inactive
Cc1ccc2nc(C(=O)O)c(C(=O)O)nc2c1 | inactive
O=C(Cn1c(=O)oc2cc(S(=O)(=O)N3CCc4ccccc43)ccc21)N1CCCCC1 | inactive
O=C(Cn1nnc(-c2ccccc2)n1)N/N=C/c1cccc([N+](=O)[O-])c1O | inactive
COc1ccccc1N(CC(=O)NC1CCCC1)C(=O)c1csnn1 | inactive
Cc1cc(=O)oc2cc(OCC(=O)OCC(=O)N3CCc4ccccc43)ccc12 | inactive
CCCCCCc1ccc(N2C[C@H](Cc3ccccc3)[C@@H](CC(=O)NCc3ccc(OC)cc3)C2=O)cc1 | inactive
CCCOc1cc(C)c(S(=O)(=O)N2CCN(C)CC2)cc1C | inactive
COc1ccc(OC)c(S(=O)(=O)NCCc2ccccc2)c1 | inactive
COc1ccc(S(=O)(=O)NCc2ccco2)c2ccccc12 | inactive
COC(=O)C1=CN(C(C)C)C=C(C(=O)OC)C1c1cccc(OC)c1 | inactive
COc1ccc(N2C(=O)C3C4C=CC(C4)C3C2=O)nn1 (configuration not stated) | inactive
CCNC(=O)c1ccc(NS(=O)(=O)c2ccccc2)cc1 | inactive
Cc1ccc(-c2cc(C(=O)OCC(=O)N(C)c3c(N)n(Cc4ccccc4)c(=O)[nH]c3=O)c3ccccc3n2)o1 | inactive
N#CC1=C2SCC(O)(c3ccccc3)N2C(=O)CC1c1ccccc1F (configuration not stated) | inactive
COc1cc(NC(=O)C2CC(=O)NC3=C2C(=O)CC(C)(C)C3)c(OC)cc1Cl (configuration not stated) | inactive
Cn1c(C(=O)NCc2cccs2)cc2c(=O)n(C)c3ccccc3c21 | inactive
COC(C(=O)Nc1ccnn1C1CCN(Cc2ccc(C)o2)CC1)c1ccccc1 (configuration not stated) | inactive

SMILES | outcome
O=C(c1n[nH]c2ccccc12)N1CCOCC1 | inactive
O=C(CSc1cccc[n+]1[O-])Nc1ccccc1C(F)(F)F | inactive
C/C(Cn1nnc([N+](=O)[O-])n1)=N\NC(=O)c1ccc(O)cc1O | inactive
CC1CCCCN1S(=O)(=O)c1ccc(NC(=O)c2ccco2)cc1 (configuration not stated) | inactive
CCn1c(C)nc2cc(C(=O)N/N=C/c3ccc(OC)c(O)c3)ccc21 | inactive
COc1cccc(C2C(C(=O)OC(C)C)=C(C)Nc3ncnn32)c1 (configuration not stated) | inactive
CCN(CC)S(=O)(=O)c1ccc(=O)n(CC(=O)N2Cc3ccccc3CC2C(N)=O)c1 (configuration not stated) | inactive
CC(Sc1nc2ccccc2c(=O)n1C)C(=O)NC1CCCCC1C (configuration not stated) | inactive
Cc1nn(Cc2ccccc2Cl)c(C)c1NC(=O)c1ccn(C)n1 | inactive
Cn1c(=O)oc2cc(S(=O)(=O)NCCN3CCCCCC3)ccc21 | inactive
CC(C)Sc1nc2c(c(=O)[nH]c(=O)n2C)n1CCc1ccccc1 | inactive
CCOCCOc1nc2c(c(=O)n(C)c(=O)n2C)n1Cc1ccc(C)cc1 | inactive
CCn1c(SCC(=O)Nc2ccc(OC)cc2)nc2c1c(=O)n(C)c(=O)n2C | inactive
CN(C)c1nc(NCc2ccccc2)nc(SCC(N)=O)n1 | inactive
O=C(CN1CCN(c2ccccc2)CC1)N1N=CCC1c1ccccc1 (configuration not stated) | inactive
Cn1c(-c2ccccc2)cnc1N | inactive
Cc1nc2ccccc2c(=O)n1CCCO | inactive
Cc1c(OCC(=O)NCCCN2CCOCC2)ccc2c1oc(=O)c1ccccc12 | inactive
CC(Sc1ccsc1[N+](=O)[O-])C(=O)N1CCN(c2ccccn2)CC1 (configuration not stated) | inactive
